# Measured values as given in PubChem BioAssay (EPA / NIEHS).
# Where “and” joins values, the source holds several entries; their conditions need not be identical. Equal entries are not always repeated. Where a structure was tested more than once in an assay, its records may differ in their call. Calls of active or inactive are those of the source. The calls were made as follows: active = hit-call score of the fitted dose curve at least 0.9, where 1 is the maximum; inactive = score below 0.9.
# Experiment: CCTE_Shafer_MEA_acute_cross_correlation_HWHM: CCTE's Neural Acute Assay for Cross Correlation at Half Width at Half Maximum, Shafer Lab (AID 2284026)
# Procedure: CCTE_Shafer_MEA_acute assay is conducted using Axion Biosystems 48 well microelectrode array (MEA) plates and Maestro recording system. Each well of the MEA plate contains a grid of 16 microelectrodes embedded in the culture surface. Electrically active cells, such as neurons, can be cultured over the electrodes, and electrical activity in these cells can be recorded extracellularly. The spontaneous firing of neurons is captured from each electrode on a microsecond timescale providing both temporally and spatially precise data. […] The CCTE_Shafer_MEA_acute assay uses primary cultures of rat cortical neurons. As these cultures mature over time, neural networks develop functional activity and form cohesive networks in which electrical activity can be highly coordinated. Baseline 40-minute recordings are made on days post-plating 13 or 15, followed by a secondary 40-minute recording after chemical exposure.CCTE_Shafer_MEA_acute_cross_correlation_HWHM is a component of the CCTE_Shafer_MEA_acute assay. It measures the distance along the x-axis (phase lag) from the left half maximum height to the center of the cross-correlogram of action potential firing during a recording in a microelectrode array (MEA) using Axion Biosystems Maestro 768 channel amplifier with the AxIS adaptive spike detector. Smaller values indicate a narrower correlogram (greater synchrony). The recordings before and after chemical treatment are used to calculate a percent change in the half width at half maximum of the cross-correlogram in each well.Data from the assay component CCTE_Shafer_MEA_acute_cross_correlation_HWHM was analyzed into 1 assay endpoint. This assay endpoint, CCTE_Shafer_MEA_acute_cross_correlation_HWHM, was analyzed in the negative analysis fitting direction relative to DMSO as the negative control and baseline of activity. Using a type of functional reporter, gain or loss-of-signal activity can be used to understand electrical activity.
# Spontaneous activity in the cortical cultures was recorded using an Axion Biosystems Maestro 768 channel amplifier and Axion Integrated Studios (AxIS) v1.8 (or later) software. The amplifier recorded from all channels simultaneously (gain = 1200 x; sampling rate = 12.5 kHz/channel): raw signals were filtered with a Butterworth band-pass filter (300-5000 Hz), which filters out slower local field potentials leaving only fast potentials, i.e., "spikes", arising from extracellular currents associated with action potentials (Pine 2006; Wheeler and Nam 2011). On-line spike detection of filtered signals was conducted with the AxIS adaptive spike detector, using a threshold of 8x the root mean squared (rms) noise on each channel. Any electrodes with rms noise levels greater than 5 uV were grounded (e.g., no data were recorded). Once grounded, an electrode was grounded for the duration of the experiment. All recordings were conducted at 37 C. Wells were deemed usable if on the day of the exposure >/= 10 electrodes were active (defined as >/= 5 spikes/min). On DIV 13 or 15, a minimum of three wells from one cortical culture preparation were treated with each compound (0.03-40 uM). Prior to recording baseline activity, each mwMEA plate was placed in the Maestro at 37 C and allowed to sit for 20 min while firing rates stabilized. Baseline activity (40 min) was recorded before the addition of each compound. An additional 40 min of spontaneous activity was recorded in the presence of each compound. Changes in network parameters relative to baseline were assessed following compound treatment.
Compound,outcome,AC50
C=CCC1=C(C)C(OC(=O)C2C(C=C(C)C)C2(C)C)CC1=O (centres undefined),inactive,2.38 µM (active)
C=CCC1=C(C)[C@@H](OC(=O)[C@@H]2[C@@H](C=C(C)C)C2(C)C)CC1=O,,36.2 µM (active)
CCCN(CCC)c1c([N+](=O)[O-])cc(S(N)(=O)=O)cc1[N+](=O)[O-],,10.5 µM (active)
COc1ccc(C(c2ccc(OC)cc2)C(Cl)(Cl)Cl)cc1,inactive,
CC(C)(C)c1ccc(CSc2cnn(C(C)(C)C)c(=O)c2Cl)cc1,,4.43 µM (active)
CCNc1nc(Cl)nc(NC(C)C)n1,,11.8 µM (active)
O=C(O)c1nc(Cl)ccc1Cl,inactive,
COC(=O)C(C)Oc1ccc(Oc2ccc(Cl)cc2Cl)cc1 (centres undefined),,11.7 µM (active)
OC(c1ccc(Cl)cc1)(c1cncnc1)c1ccccc1Cl (centres undefined),,4.34 µM (active)
CCCCNC(=O)OCC#CI,,31.7 µM (active)
CC1COC(Cn2cncn2)(c2ccc(Oc3ccc(Cl)cc3)cc2Cl)O1 (centres undefined),,4.15 µM (active)
COC(=O)N(OC)c1ccccc1COc1ccn(-c2ccc(Cl)cc2)n1,,1.62 µM (active)
CO/C=C(/C(=O)OC)c1ccccc1Oc1cc(Oc2ccccc2C#N)ncn1,inactive,
COP(=S)(OC)Oc1nc(Cl)c(Cl)cc1Cl,inactive,
CNC(=O)ON=CC(C)(C)SC,inactive,
CCOP(=S)(OCC)SCn1c(=O)oc2cc(Cl)ccc21,inactive,
C#CCOS(=O)OC1CCCCC1Oc1ccc(C(C)(C)C)cc1 (centres undefined),,20 µM (active)
Cc1c(F)c(F)c(COC(=O)C2C(/C=C(\Cl)C(F)(F)F)C2(C)C)c(F)c1F (centres undefined),,28.1 µM (active)
CCCC1COC(Cn2cncn2)(c2ccc(Cl)cc2Cl)O1 (centres undefined),,25.8 µM (active)
CS/C(C)=N/OC(=O)N(C)SN(C)C(=O)O/N=C(\C)SC,inactive,
CON(C)C(=O)Nc1ccc(Cl)c(Cl)c1,,6.23 µM (active)
Fc1ccc(Oc2ccnc3cc(Cl)cc(Cl)c23)cc1,inactive,
COP(N)(=O)SC (centres undefined),inactive,
CC(Oc1ccc(Cl)cc1Cl)C(=O)O (centres undefined),inactive,
N#Cc1nn(-c2c(Cl)cc(C(F)(F)F)cc2Cl)c(N)c1S(=O)C(F)(F)F (centres undefined),,13.3 µM (active) and 24.6 µM (active)
N#CC(CCc1ccc(Cl)cc1)(Cn1cncn1)c1ccccc1 (centres undefined),inactive,
CC(C)Oc1cc(-n2nc(C(C)(C)C)oc2=O)c(Cl)cc1Cl,inactive,
Cc1ccc(-c2c(Cl)nc(C#N)n2S(=O)(=O)N(C)C)cc1,inactive,
